# Assay results published in PubChem BioAssay (EPA / NIEHS).
# Active and inactive are the calls of the source. The calls were made as follows: active = hit-call score of the fitted dose curve at least 0.9, where 1 is the maximum; inactive = score below 0.9.
# Assay: ATG_M_61_CIS: Attagene CIS-FACTORIAL HepG2 Assay for M61 Transcription Factor (Internal Marker) (AID 2282937)
# Details: HepG2 Attagene CIS-FACTORIAL M61 internal marker reporter; actives raise or lower the signal
# Protocol: ATG_CIS is a cell-based, multiplexed-readout assay that uses HepG2, a human liver cell line, with measurements taken at 24 hours after chemical dosing in a 24-well plate.ATG_M_61_CIS is one of 52 assay component(s) measured or calculated from the ATG_CIS assay. It is designed to make measurements of mRNA induction, a form of inducible reporter, as detected with fluorescence intensity signals by Reverse transcription polymerase chain reaction (RT-PCR) and Capillary electrophoresis technology.Data from the assay component ATG_M_61_CIS was analyzed into 1 assay endpoint. This assay endpoint, ATG_M_61_CIS, was analyzed with bidirectional fitting relative to DMSO as the negative control and baseline of activity. Using a type of inducible reporter, measures of mRNA for gain or loss-of-signal activity can be used to understand the background control at the transcription factor-level as they relate to the gene . Furthermore, this assay endpoint can be referred to as a secondary readout, because this assay has produced multiple assay endpoints where this one serves a background control function. To generalize the intended target to other relatable targets, this assay endpoint is annotated to the background measurement intended target family, where the subfamily is internal marker.
# Human liver HepG2 cells are transiently transfected with multiple reporter transcription units (MRTUs) in 6-well plates using FuGene 6 reagent (Roche; 3 ml FuGene/1 mg DNA). The MRTU constructs are regulated by a cis-regulating element (promoter). […] A major difference between the CIS and TRANS system is that in CIS activities of endogenous TFs are measured, whereas the TRANS assay evaluates changes in activities of exogenous, chimeric NR-Gal4 proteins. […] At the end of 24 hour incubation, total RNA was isolated using TriZol reagent (Invitrogen). The isolated RNA is then reverse-transcribed using oligo(dT) primer and Mo-MLV reverse transcriptase (Invitrogen) with DNAse I (Ambion) treatment for 30 min. The one-tenth of the produced cDNA was amplified by PCR using Taq DNA polymerase (Invitrogen) and two reporter sequence-specific primers. The PCR products were fluorescently labeled by primer extension with 6-arboxyfluorescein (6-FAM) 5'-labeled reporter sequence-specific primer (2 min at 95 C, 20 s at 68 C and 10 min at 72 C) and these products were digested with 5U of HpaI (New England Biolabs) for 2h at 37 C. The fragments were purified using Qiaquick PCR columns (Qiagen), analyzed on an ABI 3130xL genetic analyzer (Applied Biosystems) with peak positions identified by using a set of X-rhodamine (ROX)-labeled MapMarker1000 molecular weight standards (BioVentures). The raw capillary electrophoresis data was processed using Attagraph software (Attagene).
row,SMILES,outcome
1,O=C(C=Cc1ccccc1)OCC=Cc1ccccc1,inactive
2,CCCCOCCOCCOC(=O)CCCCC(=O)OCCOCCOCCCC,inactive
3,O=C(O)C(F)(F)C(F)(F)C(F)F,inactive
4,Cc1ccc(S(=O)(=O)OCC(F)(F)C(F)(F)C(F)(F)C(F)(F)C(F)(F)C(F)F)cc1,inactive
5,CCc1c(Br)c(Br)c(Br)c(Br)c1Br,inactive
6,FC(F)(F)C(F)(F)C(F)(F)C(F)(F)C(F)(F)C(F)(F)C(F)(F)Br,inactive
7,Cc1cc(C)cc(O)c1,inactive
8,N=C(N)C(F)(F)C(F)(F)C(F)(F)C(F)(F)C(F)(F)C(F)(F)C(F)(F)F,inactive
9,CCCCCCCOC(=O)c1ccccc1C(=O)OCCCCCCC,inactive
10,NC(=O)C(F)(F)C(F)(F)C(F)(F)C(F)(F)F,inactive
11,O=C(OCCOCCOCCOC(=O)c1ccccc1)c1ccccc1,inactive
12,FC(F)(F)C(F)(F)CNCC(F)(F)C(F)(F)F,inactive
13,FC(F)(F)C(F)(F)C(F)(F)CI,inactive
14,O=C(O)C(F)(F)C(F)(F)C(F)(F)C(F)(F)C(F)(F)C(F)(F)C(F)(F)C(F)(F)C(F)(F)C(F)F,inactive
15,CCCCCCC(C)OC(=O)CCCCC(=O)OC(C)CCCCCC (stereo not given),inactive
16,OCCCC(F)(F)C(F)(F)C(F)(F)F,inactive
17,CC(=O)Nc1ccc(N=Nc2cc(C)ccc2O)cc1,inactive
18,CCCCCCCCCCCCCCCC[N+](C)(C)Cc1ccccc1,inactive
19,FC(F)(F)C(F)(F)C(F)(F)C(F)(F)C(F)(F)C(F)(F)CCS,inactive
20,CC(C)c1ccccc1N,inactive

row,SMILES,outcome
1,FC(F)(Br)C(F)(F)C(F)(F)C(F)(F)C(F)(F)C(F)(F)Br,inactive
2,C(=C(c1ccccc1)c1ccccc1)c1ccccc1,inactive
3,O=C(O)C(F)(OC(F)(F)C(F)(OC(F)(F)C(F)(OC(F)(F)C(F)(F)C(F)(F)F)C(F)(F)F)C(F)(F)F)C(F)(F)F (stereo not given),inactive
4,CCCCCCS,inactive
5,O=C(O)C(F)(F)C(F)(F)C(F)(F)C(F)(F)C(F)(F)C(F)(F)C(F)(F)C(F)(F)C(F)(F)C(F)(F)C(F)(F)C(F)(F)F,inactive
6,O=P(O)(O)OCCC(F)(F)C(F)(F)C(F)(F)C(F)(F)C(F)(F)C(F)(F)F,inactive
7,O=C(O)C(F)(F)C(F)(F)C(F)(F)C(F)(F)C(F)(F)C(F)(F)C(F)(F)C(F)(F)Cl,inactive
8,CCN(CC)c1ccc2c(C)cc(=O)oc2c1,inactive
9,C=C(C)C(=O)OCC(F)(F)C(F)(F)C(F)(F)F,inactive
10,CN(C)Cc1ccccc1O,inactive
11,CCCCNc1ccccc1,inactive
12,CCCCCCCCC(F)(F)C(F)(F)C(F)(F)C(F)(F)C(F)(F)C(F)(F)F,inactive
13,C=C(C)C(=O)OCCC(F)(F)C(F)(F)C(F)(F)C(F)(F)C(F)(C(F)(F)F)C(F)(F)F,inactive
14,O=C(O)C(F)(F)C(F)(F)C(F)(F)C(F)(F)F,inactive
15,CCCCCCOC(=O)c1ccccc1O,inactive
16,O=C(O)C(F)(F)C(F)(F)F,inactive
17,O=S(=O)(O)c1ccc2ccccc2c1,inactive
18,Nc1ccc(S(=O)(=O)Nc2nccs2)cc1,inactive
19,COC(=O)C1CCC(C(=O)OC)CC1 (stereo not given),inactive
20,C=CC(F)(F)C(F)(F)C(F)(F)C(F)(F)C(F)(F)C(F)(F)C(F)(F)C(F)(F)F,inactive
